# ± gives the standard deviation.
# Tested on: MILI (PIWIL2) piRISC loaded with piRNA #1 (26 nt);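 note: 1 nM active piRISC with 0.1 nM target library at 33 °C single turnover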
# Assay: pre-steady-state target cleavage rate (min^-1); guide: piRNA #1 5'p-UGAGGUAGUAGGUUGUAUAGUAUCCA; higher = faster piRNA-guided slicing of the target
# Details: auxiliary factor: 500 nM mouse GTSF1
# In short: (§1)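 In this Cleave-'n-Seq assay, uncleaved targets were sequenced and normalised to depth and to weakly complementary targets. They came from a transcribed, DNA-blocked target RNA library […] mixed with 1 nM active affinity-purified piRISC carrying one synthetic guide, with or without 500 nM GTSF1 partner protein, in HEPES–potassium acetate buffer at 33 °C for 0–8 or 0–960 min. After three trials were pooled and k3 was capped at 0.0001 min^-1, the pre-steady-state cleavage rate was obtained from a burst-and-steady-state fit.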
row,Sequence,pre-steady-state target cleavage rate
1,GGAGACGAAUACUAUACAACCUACUACCUCA,0.178 ± 0.015
2,GGAGACGAUACUAUACCAACCUACUACCUCA,0.0605 ± 0.013
3,GGAGACCUAACUCAUACAACCUACUACCUCA,0.0742 ± 0.033
4,GGAGAGGUUACUAUUCAACCUACUACCUCA,0.164 ± 0.0098
5,GGAGACCAUACUAUACAAGCUACUUCCUCA,0.193 ± 0.016
6,GGAGACGAUACUAUACAACCUACUUCCACA,0.0194 ± 0.0082
7,GGAGACCAUACUAUACUACCUACUUCCUCA,0.0579 ± 0.011
8,GGAGACCAUACUAUACAACCUACUACUCA,0.204 ± 0.026
9,GGAGACCUUACUAUACAACUUACUACCUCA,0.0242 ± 0.0054
10,GGAGACGAUACUAUACAUCCUACUUCCUCA,0.157 ± 0.028
11,GGAGACCUAACUAUACAAGCUACUACGUCA,0.152 ± 0.033
12,GGAGACGAUACUAUACUACCAACUACCUCA,0.00729 ± 0.0029
13,GGAGACGAUACUAUACAACCACUACCUCA,0.00914 ± 0.0038
14,GGAGACCUAACUAUACAACCUCCUACCUCA,0.0273 ± 0.011
15,GGAGUGGAUACUAUACAACCUAUACCUCA,0.0048 ± 0.002
16,GGAGACGAUACUUAUCAACCUACUACCUCA,0.148 ± 0.013
17,GGAGACGAUACUAUACAACCUACUACGUCA,0.081 ± 0.012
18,GGAGAGGAUACUAUAGAACCUACUACCUCA,0.166 ± 0.013
19,GGAGACCAUAUUAUACAACCUACUACCUCA,0.188 ± 0.015
20,GGAGUGGAUACAAUACAAGCUACUACCUCA,0.213 ± 0.015

row,Sequence,pre-steady-state target cleavage rate
1,GGAGACGAUUCUAUACAACCUACAACCUCA,0.164 ± 0.013
2,GGAGAGGAUAGUAUACAACCUACUACGUCA,0.0614 ± 0.0098
3,GGAGAGGAUACUAUACAACCUACUAACCUCA,0.159 ± 0.016
4,GGAGACCUAACUCUACAACCUACUACCUCA,0.114 ± 0.031
5,GGAGACGAUACUAUACAAGCUACAACCUCA,0.211 ± 0.018
6,GGAGACCUAAUCUAUACAACCUACUACCUCA,0.11 ± 0.024
7,GGAGACCUUAGUAUACAACCUACUACCUCA,0.0889 ± 0.0097
8,GGAGAGCAUACAAUACAACCUACUACCUCA,0.206 ± 0.017
9,GGAGACCUAACUAUACAACCUACAUCCUCA,0.0364 ± 0.013
10,GGAGACGAUACUAUACAACCUACAACCACA,0.0888 ± 0.035
11,GGAGACCUUACUAUACAAGCUACUACCUGA,0.158 ± 0.021
12,GGAGACCAUUCUAUACUACCUACUACCUCA,0.111 ± 0.013
13,GGAGAGGAUACUAUACAUCCUACAACCUCA,0.125 ± 0.024
14,GGAGAGGAUACUAUACAACCUACUCACCUCA,0.138 ± 0.016
15,GGAGUGGAUAGUAUACAACCUACUACCACA,0.0277 ± 0.0092
16,GGAGUGGAUACUAUGCAACCUACUACCUCA,0.192 ± 0.009
17,GGAGACCUUACUAUACAACCCACUACCUCA,0.0224 ± 0.0038
18,GGAGACGAUACUAUACAACCUACUUCCUCA,0.0885 ± 0.024
19,GGAGACCUAUGAAUACAACCUACAUACCUCA,0.00848 ± 0.0021
20,GGAGUGGAUACUAUACAACCAACAACCUCA,0.00386 ± 0.0015

# Tested on: EfPiwi piRISC loaded with piRNA #1 (26 nt)
# Assay: pre-steady-state target cleavage rate (min^-1); auxiliary factor: 500 nM Ephydatia muelleri Gtsf1; guide: piRNA #1 5'p-UGAGGUAGUAGGUUGUAUAGUAUCCA; MIWI and MILI are mouse PIWI proteins and EfPiwi is from a freshwater sponge; tags in brackets are library labels; higher = faster piRNA-guided slicing of the target
# Details: not given
# In short: as §1
row,Sequence,pre-steady-state target cleavage rate
1,GGAGACGAAUACUAUACAACCUACUACCUCA,0.0529 ± 0.018
2,GGAGACGAUACUAUACCAACCUACUACCUCA,0.0123 ± 0.0043
3,GGAGACCUAACUCAUACAACCUACUACCUCA,0.0159 ± 0.0089
4,GGAGAGGUUACUAUUCAACCUACUACCUCA,0.00359 ± 0.0029
5,GGAGACCAUACUAUACAAGCUACUUCCUCA,0.00551 ± 0.0027
6,GGAGACGAUACUAUACAACCUACUUCCACA,0.00373 ± 0.0021
7,GGAGACCAUACUAUACUACCUACUUCCUCA,0.00301 ± 0.0023
8,GGAGACCAUACUAUACAACCUACUACUCA,0.00387 ± 0.0024
9,GGAGACCUUACUAUACAACUUACUACCUCA,0.00902 ± 0.0051
10,GGAGACGAUACUAUACAUCCUACUUCCUCA,0.00415 ± 0.0023
11,GGAGACCUAACUAUACAAGCUACUACGUCA,0.004 ± 0.0035
12,GGAGACGAUACUAUACUACCAACUACCUCA,0.0038 ± 0.0023
13,GGAGACGAUACUAUACAACCACUACCUCA,0.00795 ± 0.0036
14,GGAGACCUAACUAUACAACCUCCUACCUCA,0.00446 ± 0.0029
15,GGAGUGGAUACUAUACAACCUAUACCUCA,0.00334 ± 0.0019
16,GGAGACGAUACUUAUCAACCUACUACCUCA,0.00522 ± 0.0041
17,GGAGACGAUACUAUACAACCUACUACGUCA,0.00658 ± 0.002
18,GGAGAGGAUACUAUAGAACCUACUACCUCA,0.00475 ± 0.0023
19,GGAGACCAUAUUAUACAACCUACUACCUCA,0.116 ± 0.036
20,GGAGUGGAUACAAUACAAGCUACUACCUCA,0.00566 ± 0.0028

row,Sequence,pre-steady-state target cleavage rate
1,GGAGACGAUUCUAUACAACCUACAACCUCA,0.00277 ± 0.0012
2,GGAGAGGAUAGUAUACAACCUACUACGUCA,0.0031 ± 0.0021
3,GGAGAGGAUACUAUACAACCUACUAACCUCA,0.00574 ± 0.0027
4,GGAGACCUAACUCUACAACCUACUACCUCA,0.0071 ± 0.0032
5,GGAGACGAUACUAUACAAGCUACAACCUCA,0.00442 ± 0.0022
6,GGAGACCUAAUCUAUACAACCUACUACCUCA,0.297 ± 0.099
7,GGAGACCUUAGUAUACAACCUACUACCUCA,0.0563 ± 0.02
8,GGAGAGCAUACAAUACAACCUACUACCUCA,0.00861 ± 0.0046
9,GGAGACCUAACUAUACAACCUACAUCCUCA,0.00597 ± 0.0051
10,GGAGACGAUACUAUACAACCUACAACCACA,0.00436 ± 0.0022
11,GGAGACCUUACUAUACAAGCUACUACCUGA,0.00346 ± 0.003
12,GGAGACCAUUCUAUACUACCUACUACCUCA,0.00741 ± 0.0044
13,GGAGAGGAUACUAUACAUCCUACAACCUCA,0.00339 ± 0.0022
14,GGAGAGGAUACUAUACAACCUACUCACCUCA,0.00339 ± 0.0021
15,GGAGUGGAUAGUAUACAACCUACUACCACA,0.00327 ± 0.0018
16,GGAGUGGAUACUAUGCAACCUACUACCUCA,0.09 ± 0.035
17,GGAGACCUUACUAUACAACCCACUACCUCA,0.00926 ± 0.0048
18,GGAGACGAUACUAUACAACCUACUUCCUCA,0.00431 ± 0.0018
19,GGAGACCUAUGAAUACAACCUACAUACCUCA,< 0.0001
20,GGAGUGGAUACUAUACAACCAACAACCUCA,0.00217 ± 0.0016

# Source: the supplement of paper PMC10338343
